Screening results (PubChem)
Shown are actives, neighbours in structure and some others; about 4.7% of the full set was active somewhere.
tim10-1 inh – inhibits growth of tim10-1 mutant yeast; S. cerevisiae tim10-1 ts strain growth, BacTiter-Glo, 24 h; inhibition, % at 20 µM; hit rate 2.2% among 330,000; AID 463190;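 active = inhibition of at least 40%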;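 note: mutant grown at 25 °C; 0% = DMSO wells with yeast and 100% = wells holding no yeast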
PfHsp90 set2 – reduces growth (ATP signal) of yeast expressing P. falciparum Hsp90; S. cerevisiae expressing PfHsp90, BacTiter-Glo ATP, 48 h; yeast lacking PDR1 and PDR3 efflux regulators; inhibition, % at 9.4 µM; hit rate 0.32% among 310,000;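 active = every replicate shows inhibition above about 80%, whatever the replicate mean, limit read from the data; inconclusive = mean inhibition reaches the set limit but some replicate falls short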;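 note: 0% = DMSO neutral controls and 100% = 20 µM radicicol positive controls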
tim23-1 inh – tim23-1 yeast growth inhibition. AID 463212. hit rate 1.3% among 330,000. inhibition, % at 20 µM. S. cerevisiae tim23-1 growth, BacTiter-Glo luminescence, 24 h;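 active = growth inhibition of the mutant yeast at or above 50%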;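 note: temperature-sensitive mutant grown at 25 °C; plate controls were DMSO-treated mutant yeast for no effect and medium wells lacking yeast for full effect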
SKKanGAS inh – SKKanGAS growth inhibition; S. pyogenes SKKanGAS, kanamycin growth, BacTiter-Glo, 6 h; inhibition, % at 7.5 µM; hit rate 1.3% among 300,000;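 active = mean replicate score, as percent of positive control median, at least 50; inconclusive = mean below 50 but one replicate at or above 50; inactive = mean and every replicate below 50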;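 note: strain carries kanamycin resistance gene driven by streptokinase promoter and grows in 40 µg/ml kanamycin; loss of luminescence reflects streptokinase promoter inhibition or plain growth inhibition; 0% = median of DMSO wells and 100% = positive control at its reference dose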
TIM10 inh – TIM10 yeast growth inhibition | S. cerevisiae TIM10 strain growth, BacTiter-Glo luminescence, 24 h | inhibition, % at 10 µM | hit rate 1.4% among 330,000;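 active = inhibition of 40% or more at the single tested concentration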;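 note: wild-type TIM10 isogenic control strain grown at permissive 25 °C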
EBI2 block – EBI2 (human) antagonism. EBI2 beta-arrestin recruitment, luminescence, 7a,25-OHC stimulated. hit rate 0.81% among 360,000. P32249. inhibition, % at 5 µM; in the data active = inhibition above about 38%;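 note: enzyme fragment complementation signal reports receptor beta-arrestin coupling in cells; 0% = agonist plus DMSO wells and 100% = wells without agonist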
Target sequence (P32249 whole entry, looked up, the tested form may be a part): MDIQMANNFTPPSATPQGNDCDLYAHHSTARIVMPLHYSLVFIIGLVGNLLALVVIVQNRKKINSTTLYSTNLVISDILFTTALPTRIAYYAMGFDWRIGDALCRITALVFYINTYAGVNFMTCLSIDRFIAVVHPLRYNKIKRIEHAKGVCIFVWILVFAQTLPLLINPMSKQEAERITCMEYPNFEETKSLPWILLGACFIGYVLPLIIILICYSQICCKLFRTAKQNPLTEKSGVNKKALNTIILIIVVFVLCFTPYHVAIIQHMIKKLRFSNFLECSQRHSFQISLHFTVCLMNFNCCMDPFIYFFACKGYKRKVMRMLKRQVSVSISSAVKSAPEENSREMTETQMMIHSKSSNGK
EBI2 antag conf – EBI2 (human) antagonism, single concentration confirmation; shares compounds with EBI2 block; EBI2 beta-arrestin luminescence, 7a,25-OHC antagonism; inhibition, % at 5 µM; hit rate 29% among 2,400; AID 651997;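 active = inhibition of at least 50%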
EBI2 ag – activates EBI2, counter-screen for EBI2 antagonists. shares compounds with EBI2 block. EBI2-expressing cells, agonist mode, luminescence, 60 min; 0% vehicle, 100% 7α,25-dihydroxycholesterol control. activation, % at 5 µM. 2,400 tested, under 10 active;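 active = activation of at least 50%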
bGal cs – beta-galactosidase inhibition counter-screen | shares compounds with EBI2 block | purified beta-galactosidase, luminescent Galacton Star, 15 min | inhibition, % at 5 µM | hit rate 1% among 2,400 | AID 652176;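 active = replicate-average signal at least 3 plate SD below neutral wells, shown as high inhibition, flagging enzyme-inhibiting false positives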;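 note: 0% = DMSO wells with enzyme and 100% = wells lacking enzyme; higher means stronger loss of beta-gal luminescence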
Active calls of the source: *; ? = inconclusive; · = no result shown.

SMILES	tim10-1 inh	PfHsp90 set2	tim23-1 inh	SKKanGAS inh	TIM10 inh	EBI2 block	EBI2 antag conf	EBI2 ag	bGal cs
CC(C)CCN1C(=O)CSCC1(C)C(=O)Nc1ccc2c(c1)OCCO2 (stereo not drawn)	·	·	·	·	·	-3.3	·	·	·
CCOc1ccc(OCC(=O)N2CCC3(CC2)CC(=O)c2ccccc2O3)cc1	8.1	-9.9	10.8	-9.2	4.7	84.4*	51.7*	-0.1	-16.6
CC1CCCCN1C(=O)c1ccc(C(=O)Nc2ccc(F)cc2)cc1 (stereo not drawn)	24.1	-6.2	31.6	·	7.9	51.5*	22.2	-1.2	-12.4
O=C(NC(=S)NNC(=O)c1ccccc1O)c1cccnc1	-8.9	16.4	1.0	9.6	-0.8	4.0	·	·	·
COc1ccc(-c2nnc(SCc3nnc(-c4ccc(Cl)cc4)o3)n2-c2ccccc2)cc1	21.8	·	17.3	0.8	33.1	74.2*	43.9	-1.2	-13.0
Cc1coc2cc3oc(=O)c(CCC(=O)NCCN4CCOCC4)c(C)c3cc12	-20.9	16.7	2.3	3.0	-7.0	-5.3	·	·	·
COc1ccc(-c2cc(NC(C)=O)c3ncc(-c4cccc(C(C)=O)c4)n3c2)cc1OC	·	·	·	·	·	16.1	·	·	·
Cc1ccc(C(=O)NCC2CCCN2S(=O)(=O)c2cccs2)cc1C (stereo not drawn)	18.8	·	27.7	0.6	9.8	7.8	·	·	·
COc1cccc(NC(=O)Cn2c3ccc(F)cc3c3nc4n(c(=O)c32)CCCS4)c1	-4.1	-10.9	-5.1	24.1	1.8	92.4*	71.9*	0.7	7.0
CCCS(=O)(=O)NC(=O)C1(C)CCN(C(=O)c2cc(C)nn2C(C)(C)C)C1 (stereo not drawn)	·	·	·	·	·	-4.7	·	·	·
CCCCCCNc1c([N+](=O)[O-])c(=O)sc2ccccc12	3.0	·	36.9	4.7	33.4	5.2	·	·	·
Cc1cccc(N2C(=O)CC(N3CCN(c4ccccn4)CC3)C2=O)c1 (stereo not drawn)	25.9	13.4	-9.9	-10.2	-2.8	2.7	·	·	·
O=C(N/N=C/c1ccccc1Cl)c1ccncc1	-12.6	-6.8	8.9	-2.6	0.4	-8.1	·	·	·
COc1ccc(OCC(=O)N2CCC3(CC2)CC(=O)c2ccccc2O3)cc1	-7.7	-9.3	5.0	-6.4	0.8	77.4*	60.7*	1.5	6.3
CN(C)c1ccc(C(O)Cc2nc3ccccc3n2C)cc1 (stereo not drawn)	2.9	40.9	17.8	2.0	-10.8	-10.0	·	·	·
CCOC(=O)CN(C(=O)CSc1nnc(CNc2ccc(F)cc2)o1)c1ccccc1	31.3	12.4	21.3	0.7	4.6	42.9*	24.1	2.3	2.3
N#Cc1nc(COc2ccccc2)oc1N1CCC(Cc2ccccc2)CC1	19.7	-21.1	11.7	8.5	11.1	70.4*	19.8	-1.3	-3.6
CC(C)(C)CC(C)(C)c1ccc(O)c(Cc2ccc(Cl)cc2Cl)c1	·	24.2	·	·	·	74.8*	42.0	-1.5	-15.2
Cc1ccc(/C=N/NC(=S)NC2CCS(=O)(=O)C2)cc1 (stereo not drawn)	13.3	·	5.4	-7.6	11.9	44.0*	43.8	0.8	7.0
COC(=O)c1c(O)cc(C(C)(C)C)n(-c2ccccc2)c1=O	9.4	-7.2	21.1	9.4	-2.9	-10.8	·	·	·
CC(C)(C)c1ccc2c(c1)OC(C(=O)N/N=C\c1ccncc1)CO2 (stereo not drawn)	-63.5	2.2	6.8	-19.5	-78.6	0.5	·	·	·
COc1ccc(C(CNC(=O)c2oc3ccc(Br)cc3c2C)N2CCCCC2)cc1 (stereo not drawn)	28.7	-4.1	23.3	0.5	26.2	9.4	·	·	·
CN1CCN(C(=O)c2ccc(-n3cccc3)cc2)CC1	5.4	22.5	9.1	-3.8	-9.0	34.5*	23.2	-0.2	-16.4
O=C(COc1ccc(Br)cc1)N1CCN(S(=O)(=O)/C=C/c2ccccc2)CC1	35.7	6.4	20.3	-4.1	-13.1	92.5*	85.6*	1.2	5.2
Cc1ccc(NC(=O)c2sc(N)nc2-c2ccc([N+](=O)[O-])cc2)cc1C	-5.8	-3.8	-9.6	-3.4	-11.9	10.8	·	·	·
SMILES	tim10-1 inh	PfHsp90 set2	tim23-1 inh	SKKanGAS inh	TIM10 inh	EBI2 block	EBI2 antag conf	EBI2 ag	bGal cs
O=C1Nc2ccccc2SC1=Cc1ccccc1	·	·	·	·	·	-1.7	·	·	·
CN(C)S(=O)(=O)c1cccc(NC(=O)CCc2nc3cc(S(=O)(=O)N4CCOCC4)ccc3n2C)c1	21.5	7.5	14.9	30.7	9.3	-10.0	·	·	·
O=C1C=C(c2cc(C(F)(F)F)cc(C(F)(F)F)c2)C[C@@H](c2ccc(Cl)cc2)C1	1.4	-11.1	9.8	·	-4.9	59.9*	36.6	-1.1	-14.5
S=C(NCc1ccco1)Nc1ccccc1Cl	15.7	-2.2	4.1	0.0	13.4	-2.3	·	·	·
COc1ccc([C@H]2CC(=O)C=C(c3ccc(OC)c(F)c3)C2)cc1	11.0	-18.6	37.7	·	5.4	51.1*	46.2	-1.0	-4.4
CCOc1ccc(C2=CC(=O)C[C@H](c3ccc(OC)cc3)C2)cc1	19.8	2.6	31.8	·	7.6	76.6*	48.2	-0.8	-6.6
Cc1nc2ccccc2c(=O)n1/N=C/c1ccc(O)cc1O	14.2	25.9	17.2	3.1	-4.7	-0.7	·	·	·
CC(C)(C)NC(=S)NC(C)(C)C	17.6	5.2	17.1	-3.7	-0.1	-12.4	·	·	·
CSc1nc(-c2ccccc2)nn1C(=O)c1ccccc1	24.9	3.4	40.8	1.0	26.3	-2.7	·	·	·
CC(C(=O)O)c1ccc(N2Cc3ccccc3C2=O)cc1 (stereo not drawn)	-3.5	-26.3	-4.9	2.4	8.1	-7.4	·	·	·
CCn1c(CNC(=O)c2cccnc2)cc2ccccc21	8.7	17.6	1.4	-3.9	-3.1	-4.0	·	·	·
COc1ccc2oc(C(=O)N3CCN(C/C=C/c4ccccc4)CC3)c(C)c2c1	31.5	-18.2	38.9	·	12.4	46.1*	29.7	0.1	-10.6
COc1ccc(O)c(CNn2c(-c3ccc(Br)cc3)nc3ccccc3c2=O)c1	35.2	-4.1	30.7	-4.8	28.0	7.4	·	·	·
C/C(=N\Nc1cc(-c2ccccc2)nc(-c2ccc(Br)cc2)n1)c1cccc(N)c1	22.5	·	21.5	·	17.7	29.4	·	·	·
CN(Cc1ccc(Br)cc1)C(=O)CCN1C(=O)c2cccc([N+](=O)[O-])c2C1=O	12.0	14.3	4.8	-1.1	12.8	-13.6	·	·	·
O=C(CCCc1cccs1)NCCc1c[nH]c2ccccc12	31.1	-10.5	49.4	-0.4	-3.0	45.9*	19.7	3.0	2.1
O=[N+]([O-])c1ccc(N/N=C/c2sc(N3CCOCC3)nc2-c2ccccc2)c(S(=O)(=O)Nc2ccc(Cl)cc2)c1	·	-25.0	·	18.7	·	51.5*	30.3	-1.5	12.5
COc1ccc(NC(=O)c2ccc(C(=O)c3cc(OC)ccc3OC)cc2)cc1	15.6	25.5	-12.3	1.6	-5.3	48.1*	6.0	0.5	6.0
